The test system of one test is Mel-DCC-11-R. Kind of test: cell viability relative to DMSO control (fraction of DMSO control); higher = less cytotoxic, active = 0.8 or less. To be noted: 1 µM; 120 h; vemurafenib co-treatment 0 µM. In a few lines:
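Patient-derived Mel-DCC-11, its resistant subline Mel-DCC-11-R (alone and with 8 µM of its selecting drug) and NHEM-hTERT immortalized melanocytes were exposed for 120 h to 315 approved anti-cancer drugs at 1 µM in duplicate. Luminescence was read with ATPlite 1step. Viability was normalised to vehicle controls and averaged over duplicates.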
On to `COc1cc2nccc(Oc3ccc(NC(=O)NC4CC4)c(Cl)c3)c2cc1C(N)=O` [Lenvatinib], for which the cell viability is 1.03 (inactive).

For `Oc1cc(O)cc(/C=C/c2ccc(O)c(O)c2)c1` [Piceatannol], the cell viability was 0.982 (inactive).

Consider `CS(=O)(=O)CCNCc1ccc(-c2ccc3ncnc(Nc4ccc(OCc5cccc(F)c5)c(Cl)c4)c3c2)o1.Cc1ccc(S(=O)(=O)O)cc1.Cc1ccc(S(=O)(=O)O)cc1` [Lapatinib Ditosylate], for which the cell viability is 1.27 (inactive).

As for `S=c1nc[nH]c2nc[nH]c12` [Mercaptopurine], the cell viability is 0.876 (inactive).

In the case of `CN(N=O)C(=O)N[C@@H]1[C@@H](O)[C@H](O)[C@@H](CO)O[C@@H]1O` [Streptozocin], the cell viability is 0.976 (inactive).

`S=P(N1CC1)(N1CC1)N1CC1` [Triethylenethiophosphoramide]: the cell viability is 0.91 (inactive).

Take `Nc1[nH]c(=O)ncc1F` [Fluorocytosine]: the cell viability is 0.936 (inactive).

As for `COc1cccc2c1C(=O)c1c(O)c3c(c(O)c1C2=O)C[C@@](O)(C(=O)CO)C[C@@H]3O[C@H]1C[C@H](N)[C@H](O)[C@H](C)O1.Cl` [Doxorubicin hydrochloride], the cell viability is 0.166 (active).

Take `O=C(CCBr)N1CCN(C(=O)CCBr)CC1` [Pipobroman]: the cell viability was 0.832 (inactive).

Regarding `CC(C)NCC(O)COc1cccc2ccccc12.Cl` (stereo unspecified) [Propranolol hydrochloride], the cell viability is 0.858 (inactive).

The test is the same for the next values; noted with them: 1 µM; 120 h; vemurafenib co-treatment 8 µM.
Consider `CS(=O)(=O)OCCCCOS(C)(=O)=O` [Busulfan], for which the cell viability was 1.13 (inactive).

In the case of `C=C1CC[C@@H]2[C@](C)(CO)[C@H](O)CC[C@@]2(C)[C@@H]1C/C=C1/C(=O)OC[C@H]1O` [Andrographolide], the cell viability was 1.02 (inactive).

In the case of `N#CC1(c2ccc(NC(=O)c3cccnc3NCc3ccncc3)cc2)CCCC1` [Apatinib], the cell viability was 1.13 (inactive).

On to `CN(CCOc1ccc(CC2SC(=O)NC2=O)cc1)c1ccccn1.O=C(O)/C=C\C(=O)O` (stereo unspecified) [Rosiglitazone maleate], for which the cell viability was 1.12 (inactive).

As for `COc1ccc(C(Cl)=C(c2ccc(OC)cc2)c2ccc(OC)cc2)cc1` [Chlorotrianisene], the cell viability is 0.833 (inactive).

For the compound `O=C(/C=C/c1ccc(O)cc1)c1ccc(O)cc1O` [Isoliquiritigenin], the cell viability was 1.02 (inactive).

Turning to `CCCCCCCCCCCCCCCCOP(=O)([O-])OCC[N+](C)(C)C` [Miltefosine], the cell viability was 0.936 (inactive).

On to `COc1cc2c(N3CCN(C(=O)Nc4ccc(OC(C)C)cc4)CC3)ncnc2cc1OCCCN1CCCCC1` [Tandutinib], for which the cell viability was 1.04 (inactive).

On to `CCc1cn([C@H]2C[C@H](O)[C@@H](CO)O2)c(=O)[nH]c1=O` [Edoxudine], for which the cell viability is 0.802 (inactive).

As for `COC(=O)C[C@](O)(CCCC(C)(C)O)C(=O)O[C@@H]1C(OC)=CC23CCCN2CCc2cc4c(cc2[C@H]13)OCO4` (stereo partly specified) [Homoharringtonine], the cell viability was 0.0543 (active).

`CC[C@]1(O)C[C@@H]2C[N@@](CCc3c([nH]c4ccccc34)[C@@](C(=O)OC)(c3cc4c(cc3OC)N(C)[C@H]3[C@@](O)(C(=O)OC)[C@H](OC(C)=O)[C@]5(CC)C=CCN6CC[C@]43[C@@H]65)C2)C1.O=S(=O)(O)O` [Vinblastine sulfate]: the cell viability was 0.252 (active).

As for `CC=Cc1ccc(OC)cc1` (stereo in doubt) [cis-Anethol], the cell viability is 0.591 (active).

For `CCN(CC)CCNC(=O)c1c(C)[nH]c(/C=C2\C(=O)Nc3ccc(F)cc32)c1C.C[C@@H](CC(=O)O)C(=O)O` [Sunitinib Malate], the cell viability was 0.927 (inactive).

As to `COc1cc2nccc(Oc3ccc(NC(=O)Nc4cc(C)on4)c(Cl)c3)c2cc1OC` [Tivozanib], the cell viability is 1.08 (inactive).

Take `C=CC(=O)N1CCC[C@@H](n2nc(-c3ccc(Oc4ccccc4)cc3)c3c(N)ncnc32)C1` [Ibrutinib]: the cell viability was 0.733 (active).

On to `Cn1nnc(-c2ccc(-c3ccc(N4C[C@H](CO)OC4=O)cc3F)cn2)n1` [Torezolid], for which the cell viability was 0.663 (active).

Consider `CCc1cc2c(cc1N1CCC(N3CCOCC3)CC1)C(C)(C)c1[nH]c3cc(C#N)ccc3c1C2=O` [Alectinib], for which the cell viability is 0.888 (inactive).

Turning to `Nc1nc(=O)c2c([nH]1)NCC(CNc1ccc(C(=O)N[C@@H](CCC(=O)[O-])C(=O)[O-])cc1)N2C=O.[Ca+2]` (stereo partly specified) [Calcium folinate], the cell viability was 1.31 (inactive).

With `Cl.Cl.Cl.Cl.Cl.Cl.Cl.Cl.c1cc(CN2CCCNCCNCCCNCC2)ccc1CN1CCCNCCNCCCNCC1` [AMD 3100 octahydrochloride], the cell viability was 0.984 (inactive).

Turning to `CNC(=O)c1ccc(N2C(=S)N(c3ccc(C#N)c(C(F)(F)F)c3)C(=O)C2(C)C)cc1F` [Enzalutamide], the cell viability was 1.09 (inactive).

`CC[C@@]1(O)C(=O)OCc2c1cc1n(c2=O)Cc2cc3c(CN(C)C)c(O)ccc3nc2-1.Cl` [Topotecan hydrochloride]: the cell viability is 0.339 (active).

For `CC[C@@H](CO)NCCN[C@@H](CC)CO.Cl.Cl` [Ethambutol dihydrochloride], the cell viability is 1.08 (inactive).

As for `C=C(c1ccc(C(=O)O)cc1)c1cc2c(cc1C)C(C)(C)CCC2(C)C` [Bexarotene], the cell viability is 1.59 (inactive).

With `CC(O)(P(=O)([O-])O)P(=O)([O-])O.[Na+].[Na+]` [Sodium etidronate], the cell viability is 0.91 (inactive).

Take `CNC(=O)c1cc(Oc2ccc(NC(=O)Nc3ccc(Cl)c(C(F)(F)F)c3)cc2)ccn1.Cc1ccc(S(=O)(=O)O)cc1` [Sorafenib tosylate]: the cell viability is 1.1 (inactive).

As for `COc1cccc2c1C(=O)c1c(O)c3c(c(O)c1C2=O)C[C@@](O)(C(C)=O)C[C@@H]3O[C@H]1C[C@H](N)[C@H](O)[C@H](C)O1.Cl` [Daunorubicin hydrochloride], the cell viability is 0.0387 (active).

For `COc1cc2nccc(Oc3ccc(NC(=O)NC4CC4)c(Cl)c3)c2cc1C(N)=O` [Lenvatinib], the cell viability is 1.17 (inactive).

For `Oc1cc(O)cc(/C=C/c2ccc(O)c(O)c2)c1` [Piceatannol], the cell viability is 1 (inactive).

On to `CS(=O)(=O)CCNCc1ccc(-c2ccc3ncnc(Nc4ccc(OCc5cccc(F)c5)c(Cl)c4)c3c2)o1.Cc1ccc(S(=O)(=O)O)cc1.Cc1ccc(S(=O)(=O)O)cc1` [Lapatinib Ditosylate], for which the cell viability is 0.885 (inactive).

Take `S=c1nc[nH]c2nc[nH]c12` [Mercaptopurine]: the cell viability was 0.993 (inactive).

Take `CN(N=O)C(=O)N[C@@H]1[C@@H](O)[C@H](O)[C@@H](CO)O[C@@H]1O` [Streptozocin]: the cell viability was 1.1 (inactive).

As to `S=P(N1CC1)(N1CC1)N1CC1` [Triethylenethiophosphoramide], the cell viability is 0.932 (inactive).

As to `Nc1[nH]c(=O)ncc1F` [Fluorocytosine], the cell viability is 1.08 (inactive).

For `COc1cccc2c1C(=O)c1c(O)c3c(c(O)c1C2=O)C[C@@](O)(C(=O)CO)C[C@@H]3O[C@H]1C[C@H](N)[C@H](O)[C@H](C)O1.Cl` [Doxorubicin hydrochloride], the cell viability is 0.171 (active).

On to `O=C(CCBr)N1CCN(C(=O)CCBr)CC1` [Pipobroman], for which the cell viability was 0.897 (inactive).

For `CC(C)NCC(O)COc1cccc2ccccc12.Cl` (stereo unspecified) [Propranolol hydrochloride], the cell viability was 1.06 (inactive).

For the origin of these results see the supplement of paper PMC12808144.
